Gli-Sufu block: Gli-Sufu pathway antagonists, primary screen, luciferase luminescence, Sufu-KO-LIGHT cells, uHTS; Sufu-KO-LIGHT fibroblasts, Gli luciferase reporter luminescence; 340,000 tested, 0.74% active; inhibition, % at 5 µM; AID 588413, 2011;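 active means inhibition above about 55%, limit read from the data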
TAG inh: inhibitors of triacylglycerol accumulation, primary screen, cell-based, uHTS, fluorescence, H9c2. AID 651582, 2012. inhibition, % at 12.5 µM. 230,000 tested, 0.66% active. H9c2 cells, Nile Red lipid (TAG) fluorescence; cells loaded with 200 µM oleic acid;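 active means pattern-corrected inhibition of lipid staining of at least 50% with the nuclear-stain viability signal not falling by more than 50%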
aSyn UTR inh: MLPCN primary screen, SNCA 5' untranslated region; alpha-synuclein 5'UTR reporter, inhibitor activity; inhibition, % (tested at 7.5 µM); 300,000 tested, 0.82% active; in the data active means inhibition above about 60%;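 further: H4 neuroglioblastoma cells stably carrying SNCA 5'UTR luciferase fusion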
Jurkat NFkB inh: inhibitors of induced NF-kB luciferase reporter, primary screen, TCR NF-kB activation inhibitor project, cell-based, luminescence, uHTS; Jurkat, PMA/ionomycin-induced NF-kB luciferase reporter; inhibition, % at 4 µM; 330,000 tested, 0.53% active; in the data active means inhibition above about 50%
Shn3 3UTR inh: reduction of Shn3 3'UTR firefly luciferase signal, primary screen, Schnurri-3 inhibitor project, cell-based, Clone20 osteoblasts, set 2. Clone20 osteoblast Shn3 3'UTR firefly luciferase, 24 h. inhibition, % at 12.5 µM. 360,000 tested, 0.52% active;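 active means mean inhibition of at least 75% with every replicate also reaching 75%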
697 NFkB inh: inhibitors of PMA/ionomycin-induced NF-kB reporter, 697 cells, primary screen, B-cell NF-kB inhibitor project, cell-based, luminescence, uHTS. 697 B-cell NF-kB luciferase reporter, 16 h. 330,000 tested, 0.33% active. inhibition, % at 4 µM; in the data active means inhibition above about 35%
Gli antag conf: Gli-SUFU pathway antagonists, confirmation, single concentration, luciferase luminescence, Sufu-KO-LIGHT cells | shares compounds with Gli-Sufu block | Gli luciferase reporter | inhibition, % at 5 µM | 2,500 tested, 40% active;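 active means mean inhibition at 5 µM reaching about 45%, limit read from the data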
SufuKO cytotox: cytotoxicity in Sufu-KO-LIGHT cells, confirmation, cytotoxicity control for Gli-SUFU antagonist project, cell-based, ATP luminescence, single concentration; cytotoxicity, % at 5 µM; shares compounds with Gli-Sufu block; 2,500 tested, 32% active;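 active means mean cytotoxicity at 5 µM above about 25%, limit read from the data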;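 further: cells exposed to compound overnight for roughly 16 to 18 hours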
Wnt3a cs: Wnt3a reporter signal inhibition, confirmation, counter-screen for Gli-SUFU antagonist project, Wnt-LIGHT cells, luminescence, single concentration; shares compounds with Gli-Sufu block; Wnt3a-driven luciferase reporter; inhibition, % at 6.25 µM; 2,500 tested, 20% active; AID 651995, 2013;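 active means mean inhibition above about 25%, limit read from the data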
Hits are given with their value; 0 = inactive; ? = inconclusive; - = no result shown. The list is not random: actives were taken first. Their share in the collection is about 2.3%.

SMILES	Gli-Sufu block	TAG inh	aSyn UTR inh	Jurkat NFkB inh	Shn3 3UTR inh	697 NFkB inh	Gli antag conf	SufuKO cytotox	Wnt3a cs
CCCC(=O)Nc1ccc2oc(-c3ccc(OC)c(Br)c3)nc2c1	0	-	0	0	0	0	-	-	-
Cc1ccc([C@@H]2C[C@H]3[C@@H](CN2S(=O)(=O)c2ccc(C)cc2)C(=O)C[C@@H](c2cccc(Cl)c2)N3S(=O)(=O)c2ccc(C)cc2)cc1	-	0	-	-	0	-	-	-	-
O=C(COC(=O)c1cnccn1)c1cccc([N+](=O)[O-])c1	0	0	0	0	0	0	0	0	0
Cc1cccc(CSC(Nc2ccc(F)cc2)=C(C#N)C#N)c1	56	-	0	0	0	0	62	0	52
Cc1nn(C)c(C(=O)NCc2ccc(Cl)cc2)c1Cl	63	-	0	0	86	0	53	29	0
S=C(Nc1ccccc1)Nc1ccc(OCc2ccc(Cl)cc2Cl)cc1	57.8	0	96.3	0	84.9	0	68.0	28.6	102.9
Cc1ccccc1COC(=O)CNC(=O)c1sc2ccccc2c1Cl	65	0	0	0	0	0	0	0	0
COC(=O)c1cc(Cl)c(NC(=O)C(C)C)cc1OC	0	0	0	0	0	0	-	-	-
Cn1ccc(C(=O)N/N=C/c2c[nH]c3ccccc23)n1	97	-	0	0	0	0	0	0	0
CN(CC(=O)Nc1ccccc1Cl)C(=O)CN1C(=O)C2CC=CCC2C1=O (stereo not drawn)	0	0	-	0	0	0	0	0	0
Clc1ccc(-n2cc(-c3ccc(Br)cc3)[n+]3c2CCCCC3)cc1	0	0	0	0	0	0	68.2	26.2	0
COc1ccc2cc(C(=O)NCc3ccccc3)[nH]c2c1	0	-	0	0	0	0	0	0	0
CCCn1c2c(c(=N)c3c1CCC3)CCCC2	61.2	0	0	0	0	0	59.6	0	0
CNS(=O)(=O)c1cccc(C(=O)OCC(=O)c2cc(C)n(CC3CCCO3)c2C)c1 (stereo not drawn)	0	0	-	0	0	0	68	0	0
CC(=O)c1ccc(NC(=O)CSC(C)C)cc1	99	-	0	0	0	0	0	28	0
COc1cccc(C(=O)NCCCNC(=O)c2cccnc2)c1	0	-	0	0	0	0	-	-	-
O=C(CN1C(=O)NC2(CCCCCC2)C1=O)NCc1ccccc1Cl	0	0	-	0	0	0	-	-	-
COc1ccc2c(c1)C(=O)[C@@H](O)[C@H](c1ccc(OC)c(Br)c1)O2	0	0	0	0	0	0	-	-	-
N#CC1=C(N)Oc2cc(N)ccc2C1c1cccnc1 (stereo not drawn)	0	-	0	0	0	0	-	-	-
Cc1ccc2ccc3ccc(C)nc3c2n1	0	0	72.0	0	?	0	47.3	0	0
COc1cc(NC(=O)C2CCN(S(=O)(=O)c3ccc(N4CCCC4=O)cc3)CC2)cc(OC)c1	0	-	0	0	0	0	-	-	-
Cc1ccc2nc(/C(C#N)=C\c3ccc(N4CCCCC4)c([N+](=O)[O-])c3)[nH]c2c1	0	-	0	0	0	0	0	0	0
CCOC(=O)C1(Cc2ccccc2)CCCN(CCCn2cccn2)C1 (stereo not drawn)	0	0	0	0	0	0	-	-	-
CSC1=NCCN1C(=O)Cc1ccc(-c2ccccc2)cc1	62.4	0	0	0	0	0	0	0	0
CN1/C(=C\C(=O)c2cncc(Br)c2)C(C)(C)c2ccccc21	65.9	0	0	0	0	0	69.5	36.7	0
SMILES	Gli-Sufu block	TAG inh	aSyn UTR inh	Jurkat NFkB inh	Shn3 3UTR inh	697 NFkB inh	Gli antag conf	SufuKO cytotox	Wnt3a cs
CCC(C)(C)NC(=O)C(c1ccccc1Cl)N(C(=O)CCC(=O)Nc1cc(C)on1)c1ccc(NC(C)=O)cc1 (stereo not drawn)	0	-	0	0	0	0	0	28	0
CN(C)CCCNc1nc(-c2ccc(Cl)cc2)nc2ccccc12	69	-	0	0	0	0	0	27	0
CCCn1c(=O)c(C(=O)NC(C)c2ccccc2)c(O)c2ccccc21 (stereo not drawn)	0	-	0	0	0	0	-	-	-
CSCCC(NS(=O)(=O)c1ccc(Cl)cc1)C(=O)OCC(=O)NC1CC1 (stereo not drawn)	0	0	0	0	0	0	-	-	-
O=[N+]([O-])c1cc2cccnc2c2ncccc12	0	0	0	0	0	0	-	-	-
COc1ccccc1-c1cc(C(F)(F)F)nc(N2CCCC2)n1	0	0	0	0	0	0	-	-	-
Cc1c(Cl)cccc1NC(=O)CCN1CCC(C(N)=O)CC1	57	0	0	0	0	0	0	0	0
FC(F)Oc1ccc(-n2cc(-c3ccccc3)[n+]3c2CCCCC3)cc1	65.7	0	0	0	0	0	58.4	0	0
O=C1CC(N2CCOCC2)C(=O)N1c1cccc(Cl)c1 (stereo not drawn)	0	0	0	0	0	0	-	-	-
O=c1[nH]nc(-c2ccccc2)c2ccccc12	0	0	0	0	0	0	-	-	-
O=C(O)CCS(=O)(=O)c1cccc2cccnc12	0	-	0	0	0	0	-	-	-
Cc1ccc(CN2CCN(Cc3ccc(-n4cccn4)cc3)CC2CCO)cc1 (stereo not drawn)	0	0	0	0	0	0	-	-	-
CN(Cc1nnc(-c2ccc(F)cc2)o1)c1ccccc1	0	-	0	0	0	0	-	-	-
Cc1cccc(NC(=O)NCCc2c[nH]c3ccccc23)c1	60	0	0	0	0	0	0	0	0
O=C(Cn1nnc(-c2ccccc2)n1)N/N=C/c1cccc([N+](=O)[O-])c1O	0	-	0	0	0	0	-	-	-
CCCNc1nc2c(c(=O)n(C)c(=O)n2C)n1Cc1cccc(C)c1	65	-	0	0	96	0	59	0	31
O=Nc1c2cc(-c3ccccc3)[nH]nc-2c2ccccc12	0	-	0	-	0	-	-	-	-
CCCCCCc1cc2cc(C(=O)Nc3ccccc3)c(=O)oc2cc1O	73	-	92	0	0	0	64	30	79
Cc1nc(C)c(C(=O)NCc2ccc(Cl)cc2)o1	-	-	0	0	0	0	-	-	-
CCN(Cc1ccccc1)c1ccc(N=Nc2nn(C)c(C)c2[N+](=O)[O-])cc1	0	-	0	0	0	0	-	-	-

Screening results (PubChem BioAssay)
